{"source": "PubChem BioAssay (NCI)", "note": "Values joined by “and” are separate entries in the source; they are usually repeats but may differ in a detail not shown here. Identical values can stand only once. About 83,000 compounds went through this panel and 20% of them were active in at least one assay; those are over-represented in the sample as a whole.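 Single-concentration screen, 48 h exposure, 96-well plates. Endpoint: percent growth. Below 10 = active.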 Active and inactive are the calls of the source."}
{"system": "HS 578T breast", "experiment": "NCI-60 one-dose screen, 48 h (100 = growth as untreated, 0 = no growth, -100 = all killed)", "conditions": "10 µM unless noted", "method": "Growth inhibition of the HS 578T human tumor cell line is measured as a screen for anti-cancer activity. Cells are grown in 96 well plates and exposed to the test compound for 48 hours. Compounds are tested at a single concentration, which is 10^-5 M for most compounds. The reported endpoint is percent growth (GI% or GIPRCNT), where numbers from 0 - 100% represent growth inhibition, and numbers from -100% - 0 represent cell death. For example, a value of 40 represents 60% growth inhibition. A value of 0 means no net growth occurred over the course of the experiment. A value of -40 indicates 40% of cells at the beginning of the experiment died by the end of the experiment. A value of -100 means all cells are dead at the end of the experiment.\nNCI-60 Human Tumor Cell Lines Screen was performed using the standard one-dose NCI protocol, which is described in more detail at https://dtp.cancer.gov/discovery_development/nci-60/default.htm.\nCompounds with GIPRCNT values below 10 were considered active. Activity score was based on GIPRCNT using the following formula: […]\nScore is 0 for GIPRCNT values of 100 or above, 50 for GIPRCNT values of 0, and 100 for GIPRCNT values of -100."}
{"smiles": "C[C@]12C[C@H](c3ccoc3)OC(=O)[C@H]1CC[C@@]1(C)[C@@H]2[C@H]2C=C[C@]1(O)C(=O)O2", "growth": "107% (inactive)"}
{"smiles": "O=C(O)C(F)F", "growth": "96.2% (inactive)"}
{"smiles": "CC(=O)OC1CC2(O)C(CCC3(C)C(c4ccc(=O)oc4)CCC32O)C2(C)CCC(OC3OC(CO)C(O)C(O)C3O)C=C12", "note": "(stereo not given)", "growth": "-11.3% (active)"}
{"smiles": "CC1=C(C)C(=O)O[C@@H]([C@](C)(O)[C@]2(O)CC[C@@]3(O)[C@@H]4C[C@H]5O[C@]56CC=CC(=O)[C@]6(C)[C@H]4CC[C@]23C)C1", "growth": "9.59% (active)"}
{"smiles": "Cc1cc(C(C)(C)C)ccc1O", "growth": "99.8% (inactive)"}
{"smiles": "CO[C@H]1[C@H](O[C@@H]2C[C@@H]3C/C=C/C(=O)O[C@@H](CO)C[C@H](O)[C@@H]4C[C@H](C)[C@H](C/C=C\\C=C\\[C@H](C)C[C@H](C2)O3)O4)O[C@@H](C)[C@H](O)[C@H]1O", "growth": "95.1% (inactive)"}
{"smiles": "COc1ccc(O)c2c(=O)c3c(OC)cc4c(c3oc12)[C@@H]1C=CO[C@@H]1O4", "growth": "114% (inactive)"}
{"smiles": "CCCC(C)SP(=S)(SC(C)CCC)SC(C)CCC", "note": "(stereo not given)", "growth": "108% (inactive)"}
{"smiles": "Cc1cc2c(cc1-c1ccnc(/C=C/C(=O)O)c1)C(C)(C)CCC2(C)C", "growth": "59.6% (inactive)"}
{"smiles": "O=C/C=C/c1ccco1", "growth": "107% (inactive)"}
{"smiles": "CN(C)C(=S)SSC(=S)N(C)C", "growth": "101% (inactive) and 112% (inactive)"}
{"smiles": "Oc1cc(Cl)ccc1Oc1ccc(Cl)cc1Cl", "growth": "-18.1% (active)"}
{"smiles": "CCN(CC)CCn1c(=O)n(C)c2ccccc21", "growth": "95.5% (inactive)"}
{"smiles": "Cc1nc2ccccc2c(=O)n1-c1ccccc1F", "growth": "100% (inactive)"}
{"smiles": "O=C(O)C(Br)CBr", "note": "(stereo not given)", "growth": "111% (inactive)"}
{"smiles": "N#CC(C#N)=Cc1cccc(F)c1", "growth": "101% (inactive)"}
{"smiles": "C#Cc1cccc(Nc2nc(Cl)nc3cc(NC(=O)CF)ccc23)c1", "growth": "84.3% (inactive)"}
{"smiles": "CC[C@H](C)[C@H](NC(=O)c1ncccn1)C(=O)N(C)[C@H](C[C@@H](OC(C)=O)c1nc(C(=O)N[C@@H](Cc2ccccc2)C[C@H](C)C(=O)OC)cs1)C(C)C", "growth": "18.3% (inactive)"}
{"smiles": "N#CCCc1ccccc1", "growth": "118% (inactive)"}
{"smiles": "CC[C@H](C)[C@H](NC(=O)[C@H]1CCCCN1C)C(=O)N(C)[C@H](C[C@@H](OC(C)=O)c1cccc(C(=O)N[C@@H](Cc2ccccc2)C[C@H](C)C(=O)OC)n1)C(C)C", "growth": "19.9% (inactive)"}
{"smiles": "CC[C@H](C)[C@H](NC(=O)CN(C)C)C(=O)N(C)[C@H](C[C@@H](OC(C)=O)c1nc(C(=O)NC23CC(C(=O)OC)(C2)C3)cs1)C(C)C", "growth": "31.9% (inactive)"}
{"smiles": "Oc1ccc(O)c(Cl)c1", "growth": "93.5% (inactive) and 97.7% (inactive)"}
{"smiles": "CO/N=C1\\CC[C@]2(C)[C@H]3CC[C@]4(C)C(=O)CC[C@H]4[C@@H]3C[C@@H]3SC(N)=N[C@@]32C1", "growth": "102% (inactive)"}
{"smiles": "CNC(=O)Oc1ccc(Cl)cc1SSc1cc(Cl)ccc1OC(=O)NC", "growth": "85.6% (inactive)"}
{"smiles": "O=c1[nH]c(=O)n(Cl)c(=O)n1Cl", "growth": "106% (inactive) and 99.9% (inactive)"}
{"smiles": "CN1C2CCC1[C@@H](COC(=O)c1ccccc1)[C@@H](O)C2", "note": "(stereo not given in full)", "growth": "119% (inactive)"}
{"smiles": "O=CC1(c2ccccc2)CCN(Cc2ccccc2)CC1", "growth": "115% (inactive)"}
{"smiles": "CCC1CCC(=O)O1", "note": "(stereo not given)", "growth": "106% (inactive) and 108% (inactive)"}
{"smiles": "CN1CCc2cc3c(cc2C1O)OCO3", "note": "(stereo not given)", "growth": "55.3% (inactive) and 103% (inactive)"}
{"smiles": "C/C(=C\\c1ccn(-c2ccc(N)cc2F)n1)[C@@H]1C[C@@H]2O[C@]2(C)CCC[C@H](C)[C@H](O)[C@@H](C)C(=O)C(C)(C)[C@@H](O)CC(=O)O1", "growth": "-1.48% (active)"}
{"smiles": "C[C@]12CC[C@H]3[C@@H](C[C@@H]4SC(Nc5ccccc5)=N[C@@]45C/C(=N/O)CC[C@]35C)[C@@H]1CCC2=O", "growth": "65.2% (inactive)"}
{"smiles": "C[C@]12CCC3[C@@H](C[C@@H]4SC(Nc5ccccc5)=N[C@@]45CC(=O)CC[C@]35C)[C@@H]1CCC2=O", "note": "(stereo not given in full)", "growth": "41% (inactive)"}
{"smiles": "C[C@]12CC[C@H]3[C@@H](CC=C4c5nc(-c6ccc(Br)cc6)sc5CC[C@@]43C)[C@@H]1CC[C@@H]2O", "growth": "74% (inactive)"}
{"smiles": "O=[N+]([O-])c1ccc(P(=O)(O)O)cc1", "growth": "108% (inactive)"}
{"smiles": "C=CC[PH+](c1ccccc1)c1ccccc1.C=CC[PH+](c1ccccc1)c1ccccc1.[Pt+2].[S-]c1ncccn1.[S-]c1ncccn1", "growth": "61.6% (inactive)"}
{"smiles": "O=C(O)C1C(C(=O)O)C2(Cl)C(Cl)=C(Cl)C1(Cl)C2(Cl)Cl", "note": "(stereo not given)", "growth": "116% (inactive)"}
{"smiles": "O=[P+](O)c1cccnc1", "growth": "105% (inactive)"}
{"smiles": "S=P(SP(=S)(c1ccccc1)c1ccccc1)(c1ccccc1)c1ccccc1", "growth": "93.8% (inactive)"}
{"smiles": "COC12CC3(C)C(C4=CC(=O)OC4)CCC3(O)C3CCC4=CC(=O)CCC4(CO1)C32", "note": "(stereo not given)", "growth": "103% (inactive)"}
{"smiles": "C[C@]12CCc3sc(Nc4ccc(O)cc4)nc3C1=CC[C@@H]1[C@@H]2CC[C@]2(C)C(=O)CC[C@@H]12", "growth": "53.6% (inactive)"}
